Compound activity (PubChem BioAssay)
CHX counter – counter-screen for Shiga toxin inhibitors: cycloheximide protein synthesis inhibition; cell reporter, cycloheximide protein synthesis inhibition counterscreen; max response, %; 12% of 300,000 active; in the data active = max response mostly above about 13%, no sharp cut-off; inactive = mostly below about 14%; note: read at 38.3 µM for the half of the compounds with a filed dose
Pf growth 96h – P. falciparum growth inhibition at 96 hour, primary screen for plastid delayed-death inhibitors; 6.9% of 320,000 active; Potency, µM (series often up to 28.7 µM), usual class: inhibitors; P. falciparum luciferase reporter growth, 96 h
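P. falciparum expressing integrated firefly luciferase grown in erythrocytes (2% hematocrit, 0.05% parasitemia final) with compounds for 96 hours at 37 C, 5% CO2. Growth inhibition read as loss of luminescence after adding luciferase detection reagent.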
Shiga toxin inh – inhibitors of Shiga toxin in Vero cells; Vero cells, Shiga toxin protein synthesis inhibition reporter; inhibition, % at 38.7 µM; 9.2% of 290,000 active; AID 2315; in the data active = inhibition mostly above about 28%, no sharp cut-off; inactive = mostly below about 43%
LASV entry inh – inhibitors of Lassa virus binding or cell entry; Lassa virus pseudotype entry inhibition, cell reporter; Potency, µM (series often up to 37.9 µM), hits mostly inhibitors; 1.2% of 300,000 active; calls by dose curve; tested in HEK293 cells; note: nearly all actives have a fitted effect of over 50% in size
MARV entry inh – Marburg virus entry inhibition. Marburg virus pseudotyped entry inhibition, cell reporter. Potency, µM (top dose mostly 37.8 µM), usual class: inhibitors. 1.8% of 300,000 active. AID 540276; calls by dose curve; tested in HEK293 cells
Pf growth 48h – inhibits P. falciparum growth in the first generation, 48 h; P. falciparum luciferase growth in erythrocytes, 48 h; Potency, µM (highest dose often 28.7 µM), hits mostly inhibitors; 5.9% of 310,000 active; AID 504832
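Read-out is firefly luciferase luminescence from an integrated reporter in P. falciparum, so falling signal marks reduced parasite growth. Infected erythrocytes were at 2% hematocrit and 0.1% parasitemia (final) in Albumax-supplemented RPMI 1640.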
Numbers stand for hits; [ ] = another dose, or the depositor's remark. Sampled rows, rich in hits. Any-hit rate of the full collection: about 19%. Unless noted, calls come from the whole dose curve; as a rule, active = well fitted inhibition curve with a large enough effect; inconclusive = small, poorly fitted or top-dose-only effect, or another doubt; inactive = no such curve, though single readings can be large or run the other way.

C[C@]12C(=O)N(c3ccc(C(F)(F)F)cc3)C(=O)N1[C@@H]1c3ccccc3OC[C@@H]1[C@H]2c1ccccc1 was read as CHX counter inactive, Pf growth 96h inconclusive, Shiga toxin inh inactive and Pf growth 48h inconclusive.
`Nc1cccc2c1C(=O)N(C(=O)/C=C/c1ccc(F)cc1)C2=O` gave CHX counter 37, Pf growth 96h inactive, Shiga toxin inh 76, LASV entry inh 11µM, MARV entry inh 3.2µM and Pf growth 48h inactive.
`O=C1CCCN1CCCn1cnc2c([nH]c3ccc(F)cc32)c1=O` gave CHX counter inactive, Pf growth 96h inactive[5.75 µM], Shiga toxin inh inactive, LASV entry inh inactive, MARV entry inh inactive and Pf growth 48h inactive.
`COc1cccc(Nc2nc(NCC3CCCO3)c3ccccc3n2)c1` (centres undefined) gave CHX counter inactive, Pf growth 96h inactive, Shiga toxin inh inactive, LASV entry inh inconclusive and MARV entry inh inconclusive.
`COCCCN1CC(=O)N2C(c3cccc(OC)c3OC)c3[nH]c4ccccc4c3C[C@H]2C1=O` (some centres undefined) gave CHX counter inactive, Pf growth 96h 12µM, Shiga toxin inh inactive and Pf growth 48h 9.3µM.
For CC(C)(C)OC(=O)N1CCC(c2c(C(=O)N3CCN(C(=O)c4ccco4)CC3)cnn2-c2cccc(F)c2)CC1 the results were LASV entry inh inactive.
For O=C(N[C@@H](Cc1c[nH]c2ccccc12)C(=O)NC1CC1)c1ccccc1Cl the results were CHX counter 46.6, Pf growth 96h inactive, Shiga toxin inh inactive, LASV entry inh inconclusive, MARV entry inh inactive and Pf growth 48h inactive.
For CN(c1ccccc1C(=O)Nc1cccc(C(F)(F)F)c1)S(C)(=O)=O the results were CHX counter inactive, Pf growth 96h inconclusive, Shiga toxin inh inactive, LASV entry inh inactive, MARV entry inh inconclusive and Pf growth 48h inactive.
`CN1CCN(c2ccc(-c3cccc(NC(=O)COc4ccc(Cl)cc4Cl)c3)nn2)CC1` gave Pf growth 96h inactive, LASV entry inh 4.47µM, MARV entry inh inconclusive and Pf growth 48h inactive.
NS(=O)(=O)c1ccc(N=Nc2c(O)c(C(=O)O)cc3ccccc23)cc1 was read as CHX counter inactive, Pf growth 96h 10.4µM, Shiga toxin inh inactive and Pf growth 48h inconclusive.
Screening CC1(C)CC(=O)c2sc(NS(C)(=O)=O)nc2C1 returned CHX counter inactive, Pf growth 96h inactive, Shiga toxin inh inactive, LASV entry inh inactive, MARV entry inh inconclusive and Pf growth 48h inactive.
`CCCOc1ccc(-c2nc(-c3ccc(N)cc3)cs2)cc1` gave CHX counter 68, Pf growth 96h inactive, Shiga toxin inh 62 and Pf growth 48h inactive.
O=C(CCC(=O)N1CCOc2ccccc21)NC1CCN(Cc2ccccc2)CC1 was read as CHX counter inactive, Pf growth 96h inactive, Shiga toxin inh inactive and Pf growth 48h inactive.
COc1ccc(C)cc1NC(=O)C(OC(=O)CNC(=O)c1cccc(F)c1)c1ccccc1 (centres undefined) was read as CHX counter inactive, Pf growth 96h inactive, Shiga toxin inh inactive, LASV entry inh inactive, MARV entry inh inactive and Pf growth 48h inactive.
`CCOC(=O)C1=C(CSCc2ccccc2)NC(=O)NC1c1cc(C)ccc1C` (centres undefined) gave CHX counter inactive, Shiga toxin inh inactive, LASV entry inh inactive, MARV entry inh inconclusive and Pf growth 48h 13µM.
`NNc1nc(-c2ccccc2)cc(-c2ccc(Br)cc2)n1` gave CHX counter inactive, Pf growth 96h inactive, Shiga toxin inh inactive, LASV entry inh inactive, MARV entry inh inconclusive and Pf growth 48h inconclusive.
For COc1cccc(/C=N/NC(=O)c2c(-c3ccccc3)noc2C)c1O the results were CHX counter inactive, Pf growth 96h inconclusive, Shiga toxin inh inactive, LASV entry inh 10µM, MARV entry inh 11µM and Pf growth 48h 5.9µM.
`Cc1cccc(-c2nc(C#N)c(N3CCCCC3)o2)c1` gave CHX counter 27, Pf growth 96h inactive, Shiga toxin inh 37 and Pf growth 48h inactive.
O=C1CCCc2c1sc1nc3n(c(=O)c21)CCCCC3 was read as CHX counter inactive, Shiga toxin inh inactive, LASV entry inh inactive, MARV entry inh inconclusive and Pf growth 48h inactive.
Cn1cc([N+](=O)[O-])c(C(=O)Nc2ccc(C(=O)N3CCCCC3)cc2)n1 was read as CHX counter inactive, Pf growth 96h inactive, Shiga toxin inh 29, LASV entry inh inactive, MARV entry inh inactive and Pf growth 48h inactive.
CC1(C)CC(=O)C2=C(C1)Nc1cc3c(cc1C2c1ccc(F)cc1)OCO3 (centres undefined) was read as CHX counter inactive, Pf growth 96h 5.2µM, Shiga toxin inh inactive, LASV entry inh inconclusive, MARV entry inh inconclusive and Pf growth 48h inconclusive.
COc1ccc(C(C)=O)cc1CSc1nc2ccccc2c(=O)n1-c1ccccc1 was read as CHX counter inactive, Pf growth 96h inconclusive, Shiga toxin inh inactive, LASV entry inh inconclusive, MARV entry inh inactive and Pf growth 48h inactive.
`Cc1cc2nc(-c3cccc(NC(=O)c4ccc(Br)o4)c3C)oc2cc1C` gave CHX counter 24, Pf growth 96h inactive, Shiga toxin inh inactive, LASV entry inh inactive, MARV entry inh inactive and Pf growth 48h inactive.
Cc1cccc(Nc2ccccc2C(=O)OCC(=O)NCc2ccco2)c1C was read as CHX counter inactive, Pf growth 96h 12µM, Shiga toxin inh inactive, LASV entry inh inactive, MARV entry inh inconclusive and Pf growth 48h inconclusive.
Screening Cc1cc2nc(/C(C#N)=C/c3ccncc3)[nH]c2cc1C returned CHX counter inactive, Pf growth 96h inactive, Shiga toxin inh inactive and Pf growth 48h inactive.
C=CCc1cccc(CNc2nc3ccccc3n2CCN2CCOCC2)c1O was read as CHX counter inactive, Shiga toxin inh inactive, LASV entry inh inconclusive, MARV entry inh inactive and Pf growth 48h 3.7µM.
`C/C(=N/NC(=O)CNC(=O)c1cccs1)c1ccc(Cl)cc1` gave CHX counter inactive, Pf growth 96h inactive, Shiga toxin inh inactive, LASV entry inh inactive, MARV entry inh inactive and Pf growth 48h inactive.
`COc1ccc(-c2nnn3c2nc(N2CCCC(C)C2)c2ccccc23)cc1` (centres undefined) gave LASV entry inh inactive and MARV entry inh inactive.
`COc1ccccc1N(Cc1ccccc1)S(=O)(=O)c1cccc(C(=O)Nc2ccc(C)cn2)c1` gave Pf growth 96h 1.9µM, LASV entry inh inconclusive, MARV entry inh inconclusive and Pf growth 48h 4.1µM.
For CC(=O)c1ccc(NC(=S)Nc2cccc3cnccc23)cc1 the results were CHX counter 36, Pf growth 96h 2.6µM, Shiga toxin inh 47, LASV entry inh inconclusive, MARV entry inh inconclusive and Pf growth 48h 1.9µM.
CO/N=C/c1ccc(Sc2ccccc2)c([N+](=O)[O-])c1 was read as CHX counter inactive, Pf growth 96h inactive, Shiga toxin inh inactive, LASV entry inh inconclusive and MARV entry inh inconclusive.
